Our source for the Potency values is PubChem BioAssay AID2595 (National Center for Advancing Translational Sciences (NCATS), 2010).

Values joined by “and” are separate entries in the source; they are usually repeats but may differ in a detail not shown here. Equal entries are not always repeated. Records with an inconclusive call do not appear. Active and inactive are the calls of the source. Calls follow the shape of the dose curve; as a rule, active = well fitted inhibition curve with a large enough effect; inconclusive = small, poorly fitted or top-dose-only effect, or effect the other way; inactive = flat fitted curve, though single readings scatter.

Lysosomal acid glucosylceramidase (Homo sapiens), sequence (P04062 whole entry, looked up): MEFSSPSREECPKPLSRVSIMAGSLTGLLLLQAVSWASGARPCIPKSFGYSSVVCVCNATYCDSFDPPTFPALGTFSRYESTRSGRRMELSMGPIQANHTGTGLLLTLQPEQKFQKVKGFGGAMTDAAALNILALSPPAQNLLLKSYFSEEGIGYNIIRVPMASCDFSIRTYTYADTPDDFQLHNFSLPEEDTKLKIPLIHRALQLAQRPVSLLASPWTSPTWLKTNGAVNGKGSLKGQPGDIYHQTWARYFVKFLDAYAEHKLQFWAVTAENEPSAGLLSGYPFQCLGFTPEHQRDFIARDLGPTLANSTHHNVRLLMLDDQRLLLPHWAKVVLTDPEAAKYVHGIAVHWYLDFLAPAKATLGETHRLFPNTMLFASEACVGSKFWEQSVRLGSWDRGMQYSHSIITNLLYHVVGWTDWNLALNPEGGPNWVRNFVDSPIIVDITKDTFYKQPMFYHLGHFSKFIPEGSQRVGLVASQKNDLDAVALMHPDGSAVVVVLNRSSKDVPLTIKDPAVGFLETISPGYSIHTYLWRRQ

The assay has as its target Lysosomal acid glucosylceramidase (Homo sapiens) (UniProt P04062). Nature of the assay: qHTS Assay for Inhibitors and Activators of N370S glucocerebrosidase as a Potential Chaperone Treatment of Gaucher Disease: Purified Non-mutant Glucocerebrosidase. As to conditions: purified wildtype GC, 4MU-beta-glucoside fluorescence, 40 min; series mostly up to 76.9 µM. From the text:
NIH Chemical Genomics Center [NCGC] NIH Molecular Libraries Probe Production Centers Network [MLPCN] MLPCN Grant: MH086442-01 Assay Submitter (PI): Wei Zheng Glucocerebrosidase (GC) catalyzes the hydrolysis of beta-glucocerebroside to glucose and ceramide in lysosomes. Mutations in the glucocerebrosidase gene result in Gaucher disease, an autosomal recessive lysosomal storage disorder. Many of the mutations encountered in patients with Gaucher disease are missense alterations that may cause misfolding, decreased stability and/or mistrafficking of this lysosomal protein. […] These inhibitors include iminosugar analogs and three non-iminosugar inhibitors identified from a previous HTS of 62,000 compounds with the wild type recombinant enzyme. However, the enhancement of enzyme activity by the chaperone action of an enzyme inhibitor must be balanced against the direct inhibition of the enzyme. An enzyme activator could also function as a chaperone by binding to the enzyme and helping to correct its misfolding and mistrafficking. While activators for GC have not yet been identified, they may have better therapeutic potential than inhibitors. Therefore the discovery and development of chemical activators may provide a new strategy for the chaperone therapy. We have optimized a new assay using N370S mutant GC derived from the spleen of a Gaucher patient. […] In addition, the MLPCN compound library has expanded, which increases the chance of finding new and better probes. This assay characterizes compound activity using purified wildtype enzyme instead of mutant enzyme from tissue homogenate. Compound activity differences may be due to the absence of endogenous cofactors found in tissue homogenate as well as inherent differences in enzyme stability and catalytic activity between the N370S and wildtype forms of the protein.
NCGC Assay Protocol Summary: This is a fluorogenic enzyme assay with 4-methylumbelliferyl-beta-D-glucopyranoside as the substrate and purified wildtype glucocerebrosidase as the enzyme preparation. Upon the hydrolysis of this fluorogenic substrate, the resulting product, […] which can be detected by a standard fluorescence plate reader. Data were normalized to the controls for basal activity (without enzyme) and 100% activity (with enzyme). The AC50 values were determined from concentration-response data modeled with the standard Hill equation. Assay buffer: 50 mM citric acid (titrated with potassium phosphate to pH 5.0), 100 mM potassium chloride, 10 mM sodium chloride, 1 mM magnesium chloride, 0.01% Tween-20. 1536-well assay protocol: (1) Add 2 ul/well of glucocerebrosidase enzyme solution (5 nM final) (2) Add 23 nL compounds in DMSO solution. The final titration was 0.5 nM to 58 uM. (3) Add 2 ul of substrate (1 mM final) (4) Incubate at 37C for 40 min. (5) Add 2 ul stop solution (1M NaOH and 1M Glycine mixture, pH 10) (6) Detect the assay plate in a ViewLux plate reader (PerkinElmer) with Ex=365 nm and Em=440nm. Keywords: Glucocerebrosidase, beta-glucosidase, Gaucher Disease, pharmacological chaperone, chaperone therapy, high throughput screening, glucocerebrosidase inhibitor, MLSMR, MLSCN, NIH Roadmap, qHTS and NCGC
(In general: qHTS replaces the single test concentration by a dilution series.)
Regarding `OCCNc1nc(-c2cccs2)nc2ccccc12`, the Potency was 17.8 µM (active). Then `S=C(NCCCc1cnc[nH]1)NCCCN(Cc1ccc(Cl)c(Cl)c1)c1ccc(Br)cn1`, with 0.708 µM (active); and `Cc1ccc(-c2nc(N3CCN(S(=O)(=O)c4ccc(F)cc4)CC3)c3ccc(Cl)cc3n2)cc1`, with “inactive”.

With `NS(=O)(=O)c1ccc(S(=O)(=O)N2CCN(c3nc(-c4cccs4)nc4ccccc34)CC2)cc1`, the Potency is 15.8 µM (active). Then `Cc1ccc(S(=O)(=O)N2CCN(c3nc(-c4cccs4)nc4ccccc34)CC2)cc1`, with 2 µM (active) and 10 µM (active). Turning to `O=S(=O)(c1ccc(Cl)cc1)N1CCN(c2nc(Nc3cc(Cl)ccc3O)nc3ccccc23)CC1`, the Potency was 1.26 µM (active). Take `COc1ccc(-c2nc(N3CCN(S(=O)(=O)c4ccc(F)cc4)CC3)c3ccccc3n2)cc1`: the Potency entry is “inactive”. Then `O=S(=O)(c1ccc(F)cc1)N1CCN(c2nc(-c3cccs3)nc3cc(Cl)ccc23)CC1`, with “inactive”; and `Cc1cc(C)cc(N(CC(=O)NC2CCCCCC2)S(=O)(=O)c2c(C)[nH]c(=O)[nH]c2=O)c1`, with 0.398 µM (active); and `CC(C)(C)C(=O)OCCNc1nc(-c2ccccc2)nc2ccccc12`, with 0.708 µM (active).

As to `COc1ccc(S(=O)(=O)N2CCN(c3nc(-c4cccs4)nc4ccccc34)CC2)cc1`, the Potency is 14.1 µM (active). Then `O=S(=O)(c1ccc(Cl)cc1)N1CCN(c2nc(-c3cccc(Br)c3)nc3ccccc23)CC1`, with “inactive”. Then `O=C(c1ccc2c(c1)OCCO2)N1CCN(c2nc(-c3cccs3)nc3ccccc23)CC1`, with 31.6 µM (active); and `O=S(=O)(c1ccc(Cl)cc1)N1CCN(c2nc(-c3cccs3)nc3ccccc23)CC1`, with 2.51 µM (active) and 6.31 µM (active). Then `Cc1ccc(S(=O)(=O)N2CCN(c3nc(-c4ccc(F)cc4)nc4cc(Cl)ccc34)CC2)cc1`, with “inactive”; and `O=S(=O)(c1ccc(Cl)cc1)N1CCN(c2nc(-c3ccc(Cl)cc3)nc3ccccc23)CC1`, with “inactive”. Consider `O=S(=O)(c1cccc2ccccc12)N1CCN(c2nc(-c3cccs3)nc3ccccc23)CC1`, for which the Potency was 14.1 µM (active). Then `O=S(=O)(c1ccc(Cl)cc1)N1CCN(c2nc(-c3ccc(F)cc3)nc3cc(Cl)ccc23)CC1`, with “inactive”; and `COc1cccc(S(=O)(=O)N2CCN(c3nc(-c4cccs4)nc4ccccc34)CC2)c1`, with 10 µM (active); and `O=S(=O)(c1ccc(F)cc1)N1CCN(c2nc(-c3cccc(Br)c3)nc3ccccc23)CC1`, with “inactive”. To `c1csc(-c2nc(NCC3CCCO3)c3ccccc3n2)c1` (centres undefined) belongs 15.8 µM (active); to `O=S(=O)(Cc1ccccc1)N1CCN(c2nc(-c3cccs3)nc3ccccc23)CC1`, 10 µM (active); to `O=S(=O)(c1ccccc1C(F)(F)F)N1CCN(c2nc(-c3cccs3)nc3ccccc23)CC1`, 4.47 µM (active). Then `O=S(=O)(c1ccc2ccccc2c1)N1CCN(c2nc(-c3cccs3)nc3ccccc23)CC1`, with 8.91 µM (active); and `CC(C)C(C)NC(=O)CSc1nc2scc(-c3ccco3)c2c(=O)n1-c1ccccc1` (centres undefined), with “inactive”. In the case of `O=S(=O)(c1ccccc1Cl)N1CCN(c2nc(-c3cccs3)nc3ccccc23)CC1`, the Potency is 2.82 µM (active).

Regarding `O=S(=O)(c1ccc(F)cc1)N1CCN(c2nc(-c3ccccc3)nc3cc(Cl)ccc23)CC1`, the Potency result was “inactive”.

In the case of `O=S(=O)(c1cccc(C(F)(F)F)c1)N1CCN(c2nc(-c3cccs3)nc3cc(Cl)ccc23)CC1`, the Potency result was “inactive”. Turning to `O=S(=O)(c1ccc2c(c1)OCCO2)N1CCN(c2nc(-c3ccccc3)nc3ccccc23)CC1`, the Potency was 12.6 µM (active). To `Cc1ccc(Cl)cc1NC(=O)c1ccccc1OCC(=O)Nc1ccc(Cl)cc1` belongs “inactive”; to `O=S(=O)(c1ccc2c(c1)OCCO2)N1CCN(c2nc(-c3cccs3)nc3ccccc23)CC1`, 2.51 µM (active); to `O=S(=O)(c1ccc(F)cc1)N1CCN(c2nc(-c3ccc(F)cc3)nc3cc(Cl)ccc23)CC1`, “inactive”.

Consider `O=S(=O)(c1ccccc1)N1CCN(c2nc(-c3ccc(F)cc3)nc3cc(Cl)ccc23)CC1`, for which the Potency result is “inactive”.

For `O=S(=O)(c1cccs1)N1CCN(c2nc(-c3cccs3)nc3ccccc23)CC1`, the Potency is 8.91 µM (active).
